PTHR1 ag: activates the human parathyroid hormone receptor PTHR1; HEK293 GP2 PTHR1 cells, GloSensor cAMP luminescence, 1 h; Potency, µM (titrated, usually from 115 µM), without a hit: at the highest dose activation, most hits filed as activators; 410,000 tested, 0.075% active; AID 743266; note: potency is the fitted concentration of half-maximal effect; nearly all actives have a fitted effect of over 55% in size
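HEK-293-derived GP2 cells expressing PTHR1 and a GloSensor cAMP reporter, 3,000/well, plated overnight, given luciferin plus IBMX (each 0.5 mM as added) for 1 h at 37 °C, then compound for 1 h at 37 °C. Luminescence was read after 15 min at room temperature.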
MBNL1 CUG block: blocks human MBNL1 binding to CUG repeat RNA; AID 2675; TR-FRET MBNL1-His/biotin-(CUG)12 binding, 665/545 ratio; 280,000 tested, 0.036% active; Potency, µM (doses to about 57.5 µM), for the others: at the highest dose activity change, negative = inhibition, most hits filed as inhibitors; Q9NR56; active = well fitted inhibition curve with a large enough effect in the signal ratio, with a control signal flat, not every such curve was filed as active; inconclusive = small, poorly fitted or top-dose-only effect, or effect the other way, or a change in a side signal; inactive = no such curve, though single readings can be large or run the other way; the % refers to the signal ratio; note: potency is the fitted concentration of half-maximal effect; % is set by controls: 0 for no effect and ±100 for the full control effect
Target sequence (Q9NR56 whole entry, looked up): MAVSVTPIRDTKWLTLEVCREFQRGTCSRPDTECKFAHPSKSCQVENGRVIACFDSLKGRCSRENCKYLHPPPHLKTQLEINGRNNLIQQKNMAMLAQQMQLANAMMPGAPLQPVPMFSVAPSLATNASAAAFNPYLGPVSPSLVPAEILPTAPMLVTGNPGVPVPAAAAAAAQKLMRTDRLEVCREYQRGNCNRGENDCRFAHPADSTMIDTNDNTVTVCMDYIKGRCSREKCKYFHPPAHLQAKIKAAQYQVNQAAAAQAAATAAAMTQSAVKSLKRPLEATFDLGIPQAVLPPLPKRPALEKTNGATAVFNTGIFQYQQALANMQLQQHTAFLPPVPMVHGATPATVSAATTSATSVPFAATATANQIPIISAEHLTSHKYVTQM
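His-tagged MBNL1 binding to biotinylated (CUG)12 RNA was measured by TR-FRET using terbium anti-His antibody (0.055 ng/ul final) and streptavidin-XL665 (5 nM final). Compounds were titrated 92 nM to 58 uM; 60 min at room temperature.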
CBFb-RUNX1 inh: CBF-beta/RUNX1 interaction disruption; AID 1477; Potency, µM (series often up to 59.8 µM), for the others: top-dose activity, negative = inhibition, usual class: inhibitors; AlphaScreen CBFb-His/RUNX1-biotin binding, biochemical; 230,000 tested, under 10 active; note: % of control where 0% means no effect
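AlphaScreen binding: CBFb-His and RUNX1-biotin (30 nM each) preincubated 20 min, compound added for 15 min, then nickel and streptavidin beads for 90 min, all at room temperature. Disruption of the interaction by any mechanism counts as activity.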
DRD3 antagonist: antagonists of human D3 dopamine receptor; D3R cells, DiscoveRx beta-arrestin luminescence, antagonist mode; stronger effect = lower value; P35462; max response, negative = inhibition, %; AID 652054; 360,000 tested, 2.5% active; in the data active = max response below about -50%; inconclusive = no clear call, values can overlap the other calls; note: % is set by controls: 0 for no effect and ±100 for the full control effect
Target sequence (P35462 whole entry, looked up): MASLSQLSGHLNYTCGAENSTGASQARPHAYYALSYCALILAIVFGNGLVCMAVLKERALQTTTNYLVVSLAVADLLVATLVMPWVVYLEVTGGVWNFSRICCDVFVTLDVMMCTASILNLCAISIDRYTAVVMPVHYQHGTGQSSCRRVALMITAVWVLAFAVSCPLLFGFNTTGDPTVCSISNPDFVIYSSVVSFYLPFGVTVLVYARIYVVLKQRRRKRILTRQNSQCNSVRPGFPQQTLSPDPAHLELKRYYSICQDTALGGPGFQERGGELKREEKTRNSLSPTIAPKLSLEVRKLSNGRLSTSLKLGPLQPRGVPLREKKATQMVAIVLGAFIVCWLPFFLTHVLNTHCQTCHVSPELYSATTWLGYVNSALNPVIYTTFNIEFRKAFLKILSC
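Cells plated overnight at 1500 cells/well, then exposed to library compounds with dopamine controls for 90 minutes at 37 degrees C. DiscoveRx reagent added for 30–60 minutes at room temperature; luminescence read, quantitative HTS format.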
DRD3 agonist: agonists of human D3 dopamine receptor; AID 652048; D3R DiscoveRx beta-arrestin cells, luminescence, 90 min; max activation, %; 410,000 tested, 0.58% active; P35462; in the data active = max activation above about 30%; note: 0% is about no effect
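Agonist-mode cell screen: cells plated at 1500/well and incubated overnight at 37 °C, then exposed to library compounds for 90 min at 37 °C. Detection reagent was added for 30–60 min at room temperature, and luminescence was read.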
Integrin act MD: integrin-mediated muscular dystrophy alleviation activation. alpha7betagal myoblasts, beta-gal FDG fluorescence, 48 h. Potency, µM (highest dose often 38.3 µM), for inactives: top-dose activation, most hits filed as activators. 350,000 tested, 0.064% active;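 note: potency is the fitted concentration of half-maximal effect; 100% = response of the positive control SU9516; nearly all actives have a fitted effect of over 60% in size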
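alpha7betagal+/- myoblasts (passage 13, 250/well) treated 48 h at 37C with compounds at 1:260 dilution of DMSO stock. Lysed, then beta-galactosidase activity read as FDG fluorescence (ex 480/em 540) after 30 min, with pre-read for autofluorescence.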
* = called active by the depositor; i = inactive; ? = inconclusive; · = not tested or not shown; [ ] = another dose, or the depositor's remark. The list is not random: actives were taken first. Their share in the collection is about 2.8%. Unless noted, calls come from the whole dose curve; as a rule, active = well fitted curve in the direction sought with a large enough effect; inconclusive = small, poorly fitted or top-dose-only effect, or another doubt; inactive = no such curve, though single readings can be large; an effect the other way counts as inactive or inconclusive.

SMILES	PTHR1 ag	MBNL1 CUG block	CBFb-RUNX1 inh	DRD3 antagonist	DRD3 agonist	Integrin act MD
N#CC1=C(N)N2C(=C(C#N)C1c1ccccc1)Sc1ccccc12 (stereo not drawn)	·	5.7%	4.6%	·	·	·
Cc1c(C(=O)N2CCCC(C)(C(=O)NS(=O)(=O)C3CC3)C2)oc2ccccc12 (stereo not drawn)	i	·	·	0.0	-1.9	·
O=C(c1cccc(Cl)c1)N1CCC(N2CCC(C(=O)N3CCCC3)CC2)CC1	-10.9%	-11.0%	·	10.5	1.1	-18.4%
CCOC(=O)/C(=C\c1ccc(N2CCC(c3ccccc3)=N2)cc1)C(C)=O	-80.8%	·	·	-4.6	-18.0	22.4%
CCOc1ccccc1CNC(=O)CCn1c(=O)c2cccn2c2ccc(F)cc21	i	·	·	·	-10.8	·
Cc1cccc(-c2ccc3[nH]c4c(c3c2)CCN2C[C@@H]([C@H](C)O)[C@@H](N(C)C(=O)NC3CCCCC3)C[C@@H]42)c1	4.3%	·	·	-19.2	-8.0	-59.6%
COc1ccccc1CNS(=O)(=O)c1ccc(Cl)s1	i	-3.9%	·	-19.7	-9.2	6.31µM*
COc1cc(C(=O)Oc2c(CN3CCOCC3)cc(Cl)c3cccnc23)cc(OC)c1OC	-26.6%	15.3%	·	-111.3*	-38.2	-16.8%
COc1cccc(-c2cc(C(=O)Nc3nc4ccccc4s3)c3ccccc3n2)c1	i	2.6%	-8.4%	-59.0*	-28.9	-14.2%
CCN(CC)CCOc1ccc(/C(=C(\Cl)c2ccccc2)c2ccccc2)cc1	-1.8%	·	-2.2%	-65.1*	·	·
CC(Sc1nnc2ccccn12)C(=O)Nc1ccc(Cl)cn1 (stereo not drawn)	-1.4%[57.5 µM]	-11.6%	3.2%	-1.9	-24.9	-3.5%
CCC(C)NCCOc1ccc(C(C)(C)c2ccccc2)cc1 (stereo not drawn)	-9.9%	-5.5%	4.4%	?	-16.2	-75.1%
CC(C)(C)NC(=S)N1CCC(C(=O)c2ccc(Cl)cc2)CC1	-20.2%	1.1%	·	4.8	-10.5	-11.2%
CC(=O)Nc1ccc(NC(=O)c2ccc(CN3CCc4ccccc4C3)cc2)cc1	i	-6.0%	·	-54.6*	-13.1	0.0%
CCc1nc2c(OCc3cc(Cl)cc(Cl)c3)cccn2c1N(C)C(=O)CC(C)C	-5.5%	·	·	-65.5*	-15.6	·
N#CC1=C(SCC(=O)c2ccc(Br)cc2)NC2=C(C(=O)CCC2)C1c1ccco1 (stereo not drawn)	-17.2%[57.5 µM]	26.1%	-6.9%	-58.8*	0.9	-44.4%
CC1Nc2ncnc(N3CCN(c4ccccc4)CC3)c2N(Cc2ccc(Cl)cc2)C1=O (stereo not drawn)	-19.5%	·	·	-165.8*	-81.1	-39.2%
CC(C)(C)OC(=O)NCCCC[C@@H](C(=O)NCCCCCCCCCCC(=O)N1CCN(C(=O)OC(C)(C)C)CC1)n1cc(CCO)nn1	i	·	·	29.5	37.7*	-21.5%
O=c1cc(CN2CCN(Cc3ccccc3)CC2)c2cc3c(cc2o1)CCC3	-15.2%	4.2%	14.8%	-61.9*	-38.6	-15.4%
Cc1ccc(CNC(=O)C2CCN(C(=O)c3ccc(-n4ccc5ccccc54)s3)CC2)cc1	i	·	·	·	9.5	·
C#CCn1c(=O)c2c(nc(/C=C/c3cccc(OC)c3)n2C)n(CCCOP(=O)(O)O)c1=O	·	·	-9.7%	·	·	·
CCOC(=O)c1ccc(NC(=O)CN2CCN(C(=O)c3ccco3)CC2)cc1	i	-5.9%	·	14.7	35.9*	7.6%
CSc1ccc(C(=O)C2CCCN(C(=O)Cc3nonc3C)C2)cc1 (stereo not drawn)	-4.8%	2.2%	20.2%	-84.2*	16.0	-26.1%
O=C1c2cc(O)cc(O)c2C(=O)c2c1cc(O)c([C@@H](CO)CCO)c2O	i	·	·	-53.1*	-20.9	-9.6%
Cc1cc2nc(C3CCN(CC4COc5ccccc5O4)CC3)[nH]c2cc1C (stereo not drawn)	i	1.1%	6.7%	-50.2*	-1.0	25.4%
SMILES	PTHR1 ag	MBNL1 CUG block	CBFb-RUNX1 inh	DRD3 antagonist	DRD3 agonist	Integrin act MD
COC(=O)c1ccc(C23CC4(C2)[C@H](CN(Cc2cccnc2)[C@@H]4c2ccccc2)C3c2ccccc2)cc1 (stereo partly drawn)	-26.9%	1.5%	-2.4%	-28.2	47.1*	0.0%
COc1ccc2c(c1)[nH]c1c(N3CCSCC3)ncnc12	-32.0%	-6.4%	-0.6%	70.4	30.3*	-12.0%
CCOc1ccc(CCNC(=O)c2cc(C)nc3c2c(C)nn3-c2cccc(F)c2)cc1	-17.3%	·	·	·	63.4*	·
Cc1ccc(O)c(N=CC2=C(O)c3ccccc3C2=O)c1	-13.6%	?	-24.3%	-53.6*	-11.9	0.0%
CCC(CC)C(=O)N(C)c1c(C)nc2c(OCCOc3ccc(F)cc3)cccn12	-53.4%	·	·	14.7	14.5	·
O=Cc1cnc(N2CCCCC2)s1	i	?	1.8%	-21.1	0.6	11.2µM*
O=C(CSC1=NCCN1)Nc1ccccc1[N+](=O)[O-]	i	?	-10.2%	-12.0	-3.3	-8.0%
O=C(C[n+]1cccc(CNC(=O)c2ccc(OC(F)F)cc2)c1)Nc1cccc(C(F)(F)F)c1	i	-21.1%	10.6%	-50.7*	-3.1	11.4%
CCCCCCN1CC(=O)N2Cc3[nH]c4ccccc4c3C[C@H]2C1=O	i	-1.8%	·	7.7	5.4	33.8%
Cc1coc2c(C)c3oc(=O)c(CCC(=O)N4C[C@H]5C[C@@H](C4)c4cccc(=O)n4C5)c(C)c3cc12	-28.8%	-11.5%	·	2.6	34.9*	0.0%
O=C(NC(c1ccccc1)c1ccsc1)C1CCN(CCOc2ccc(Cl)cc2Cl)CC1 (stereo not drawn)	i	·	·	55.6	51.9*	·
O=C(NCCc1ccccc1)c1n[nH]c(=O)c2ccccc12	-5.5%	0.6%	5.7%	-15.9	-7.9	?
COc1ccc(C(=O)NCc2ccc(Cl)c(Cl)c2)cc1OC	-25.4%	-27.7%	-5.2%	-1.5	-3.5	4.4%
COc1cccc(-c2cccc(NC(=O)C3CCN(CCCn4cccn4)CC3)c2)c1	-0.1%	·	·	-3.0	-1.1	-39.0%
O=C(c1ccco1)N1CCN(CCOCCOc2cccc3ccccc23)CC1	i	11.0%	-4.1%	-6.2	88.6*	-28.8%
COc1ccc2ccccc2c1CN1CCN(C(=O)c2ccco2)CC1	-75.9%	2.4%	·	-10.1	47.9*	-29.4%
CCCCC/C=C\C/C=C\C/C=C\C/C=C\CCCCCC(=O)NCCc1ccc(O)c(O)c1	·	·	-11.2%	·	·	·
